# The campaign covered roughly 210,000 compounds. About 5,900 (2.8%) were called active. Roughly 5% stayed inconclusive and do not appear here. What follows is part of a selection rich in actives, with near analogues and random picks from the rest. Entries that show only a call come without a potency. Unmarked numbers belong to inactive results. Calls come from the whole dose curve; as a rule, active = well fitted activation curve with a large enough effect; inconclusive = small, poorly fitted or top-dose-only effect; inactive = no such curve, though single readings can be large or run the other way.
# Assay: qHTS Assay for Enhancers of SMN2 Splice Variant Expression; note: nearly all actives have a fitted effect of over 55% in size
# Details: HEK293 SMN2-luciferase splicing reporter, luminescence, 30-36 h; series mostly up to 46.1 µM
# Method in brief: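 HEK293 cells carry an SMN2 […]–luciferase reporter in which exon 7 inclusion puts luciferase in frame. Cells were plated 10-12 h before compound addition, then incubated 30-36 h at 37C. ONE-Glo luminescence was read; sodium butyrate at 4.5 mM final served as control.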
# Potency is the fitted concentration of half-maximal effect.
SMILES,Potency,"activity change, positive = activation"
O=C(Nc1ccc(O)c(-c2nc3ccccc3o2)c1)c1ccc(-c2cccc(Cl)c2)o1,inactive,–
Cc1nc2cc(NC(=O)NCc3ccccc3)ccc2o1,inactive,–
CCOc1ccc(-c2nonc2NC(=O)c2oc3ccc(CC)cc3c2C)cc1,inactive,–
CC1=C(C(=O)OCC(C)C)C(c2ccc(OCc3ccccc3)cc2)N2C(=O)CCSC2=N1 (stereo unspecified),inactive,–
Cc1ccccc1C(=O)NCc1nc(-c2ccc(Cl)cc2)no1,inactive,–
COc1ccc(-n2c(=O)c3sc4ccccc4c3n(CC(=O)Nc3cccc(C)c3)c2=O)cc1,inactive,–
COc1ccc2c(c1)Cc1sc(NC(=O)c3ccccc3Br)nc1-2,inactive,–
COc1ccc2c(c1OC)C(=O)OC2Nc1nc(-c2ccccc2)cs1 (stereo unspecified),inactive,–
COc1ccc(NC(=O)CSc2nc(C)cs2)cc1,inactive,–
Cc1ccc(N2CC(c3nnc(Cc4ccccc4Cl)o3)CC2=O)cc1 (stereo unspecified),inactive,–
CC(C)(C)NC(=O)Cn1cnc2cc([N+](=O)[O-])ccc2c1=O,inactive,–
CC(CC(=O)O)C(=O)c1ccc(Cl)c([N+](=O)[O-])c1 (stereo unspecified),inactive,–
Cc1ccc(NC(=O)NC(=O)N(C2CCCCC2)S(=O)(=O)c2ccccc2)cc1,7.94 µM (active),–
COc1ccc(-n2c(C)cc(C(=O)CSc3nnc(-c4cccs4)o3)c2C)cc1,inactive,–
Cc1ccc(Nc2ccccc2N)cc1,inactive,–
Brc1ccc(-c2noc(-c3ccccc3)n2)o1,11.2 µM (active),–
COc1ccc(CCN2C(=O)c3oc4cc(C)cc(C)c4c(=O)c3C2c2ccccc2F)cc1OC (stereo unspecified),inactive,–
Cc1cc(C(=O)OCC(=O)Nc2nnc(C(C)C)s2)c2ccccc2n1,–,10.4% [at 1.84 µM]
CCCCSc1nnc(-c2ccc(C)cc2)o1,11.2 µM (active),–
Cc1ccc(CNC(=O)CCNS(=O)(=O)c2ccc3c(c2)oc(=O)n3C)cc1,inactive,–
O=C(Cn1c(=S)nc2ccccn21)N1CCc2ccccc2C1,12.6 µM (active),–
O=C(NCC12CC3CC(CC(C3)C1)C2)c1cc2nc(-c3ccccc3)cc(C(F)(F)F)n2n1,inactive,–

SMILES,Potency,"activity change, positive = activation"
COc1ccc(C(=O)Nc2ccc(F)cc2F)cc1,10 µM (active),–
c1ccc(CSc2nnc(-c3ccco3)c(-c3ccco3)n2)cc1,inactive,–
Cc1cc2nc(-c3ccc(NC(=O)c4cccnc4)cc3)oc2cc1C,12.6 µM (active),–
CCOC(=O)c1ccc(N2C(=O)c3[nH]nc(-c4ccccc4)c3C2c2ccc(C(C)C)cc2)cc1 (stereo unspecified),inactive,–
CCN(C(=O)c1sc2cc(OC)ccc2c1Cl)c1ccccc1,inactive,–
CCOC(=O)C1CCCN(CC(=O)Nc2cc(C)c3c(=O)oc4ccccc4c3n2)C1 (stereo unspecified),inactive,–
COc1ccc(C)cc1Nc1nc(-c2c(C)[nH]c3ccccc23)cs1,inactive,–
COc1ccc(CNC(=O)Cn2nnc(-c3ccccc3F)n2)cc1,inactive,–
c1ccc2sc(NN=C3CCCC3)nc2c1,3.16 µM (active),–
CCc1nn(CC(=O)N2CCN(c3cccc(C(F)(F)F)c3)CC2)c(=O)c2cc3occc3n12,inactive,–
COc1ccccc1CNC(=O)CCCCn1c(=O)c2ccccc2n(CC(=O)Nc2cc(Cl)ccc2C)c1=O,inactive,–
CCN(CC)S(=O)(=O)c1ccc(C(=O)N=c2sc3cccc(OC)c3n2C)cc1,inactive,–
Cc1cc(C)cc(NC(c2nnc(-c3cccc(F)c3)o2)c2ccc(F)cc2Cl)c1 (stereo unspecified),inactive,–
CCOC(=O)c1ccccc1NC(=O)CCc1c(C)nc2c(c1C)c(=O)n(C)c(=O)n2C,inactive,–
COc1cccc(C(=O)Nc2ccc(N3CCCC3)cc2)c1,8.91 µM (active),–
CC(=O)Nc1cccc(C(=O)Nc2nc(C)cs2)c1,inactive,–
COc1ccc(NC(=O)c2c(C)oc3c2CCCC3)cc1,inactive,–
CCN1CCN(Cc2c(O)ccc3oc(C)c(C(=O)Nc4ccc(C)cc4C)c23)CC1,inactive,–
CCCOc1ccccc1-c1nc(SCCC(=O)O)n[nH]1,7.08 µM (active),–
CCc1ccccc1NC(=O)CSc1nnc(-c2ccncc2)o1,inactive,–
O=C(NCCc1c[nH]c2ccccc12)C(=O)NCC1CCCO1 (stereo unspecified),inactive,–
CCOC(=O)c1ccc(NC(=O)c2ncn(-c3ccccc3)n2)cc1,inactive,–

SMILES,Potency,"activity change, positive = activation"
O=C(Nc1ccc2c(c1)OCCO2)c1cnccn1,12.6 µM (active),–
Cc1ccsc1C(=O)N/N=C/c1ccc([N+](=O)[O-])cc1,12.6 µM (active),–
Cc1c(CNC2CCCCC2)c(C(=O)O)c(C)n1Cc1cccc(Cl)c1,inactive,–
CCc1ccc(NC(=O)N2CCN(c3ccccc3)CC2)cc1,inactive,–
COc1cc(CCC(=O)OCC(=O)Nc2cccc(S(N)(=O)=O)c2)cc(OC)c1OC,inactive,–
CCCNC(=O)C(CC)n1nc(CC)n2c(cc3oc(C)cc32)c1=O (stereo unspecified),inactive,–
CC(C)(C)c1ccc(C(=O)N2CCC(c3nc(-c4ccc(S(=O)(=O)N5CCCC5)cc4)no3)CC2)cc1,inactive,–
CCCCn1c(CNC(=O)C23CC4CC(CC(C4)C2)C3)nnc1SCC(=O)Nc1ccc(C)cc1,inactive,–
CCOC(=O)C1=C(c2ccccc2)Nc2ncnn2C1c1ccc(Cl)cc1 (stereo unspecified),inactive,–
O=C(CSCc1ccccc1)N1CCc2ccccc21,12.6 µM (active),–
CCOc1ccc(CCNC(=O)c2cc3c(=O)n(C)c4ccccc4c3n2C)cc1,inactive,–
COc1cccc(NC(=O)N(Cc2cn(C)c3ccccc23)C2CCCCCC2)c1,inactive,–
CCC(=O)N1CCc2cc(S(=O)(=O)NC(Cc3ccccc3)C(=O)NCc3ccccc3)ccc21 (stereo unspecified),inactive,–
COc1ccc(C)cc1-n1c(-c2ccc(C)cc2)cc2c1CC(C)(C)CC2=O,inactive,–
COc1cc(OC)cc(-c2nc(=S)n3ccsc3n2)c1,inactive,–
CCOC(=O)c1nnn(CC(=O)NC(=O)Nc2ccccc2F)c1C(=O)OCC,inactive,–
O=C(Nc1cc(C(F)(F)F)ccc1Cl)c1ccc2c(c1)CCN2S(=O)(=O)c1ccccc1,inactive,–
N#CC(=C1SC=CS1)c1nc(-c2ccccc2)cs1,11.2 µM (active),–
O=C(Nc1nnc(Cc2ccccc2)s1)c1cnccn1,inactive,–
O=C(Cc1ccc(Cl)cc1)Nc1ccc2nn(-c3ccc(Cl)cc3)nc2c1,inactive,–
COc1ccc(C(=O)CSc2nnc(-c3ccco3)o2)cc1,inactive,–
COc1ccccc1NC(=O)C1=C(C)NC(=O)NC1c1ccc(C)s1 (stereo unspecified),inactive,–

# Reference: PubChem BioAssay AID1458 (National Center for Advancing Translational Sciences (NCATS), 2008)
